± gives the standard deviation of the averaged measurements.
What was measured:
Conditions in all cases: concentration: 10 µM; 24 h
HCC1569 [1] = experiment: cell number relative to DMSO (% of DMSO); higher = more cells (less growth inhibition / toxicity)
In short: (§1)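 HCC1569 and TDF cells were seeded at 800 per well in 384-well plates in RPMI with 10% FBS and treated with compounds at 10 µM for 24 h at 37 °C, in triplicate. After fixation in 3.7% formaldehyde, cells were stained with a rabbit anti-H1.0 antibody, an AlexaFluor 647 secondary and DAPI, and six fields per well were imaged at ×10. H1.0 nuclear intensity or cell number is given as percent of the plate control, using the median of replicates, with HCC1569 values smoothed for positional effects.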

TDF [2] = experiment: as above
In short: as §1

TDF [3] = experiment: H1.0 immunofluorescence intensity relative to DMSO (% of DMSO); higher = stronger H1.0 induction, active = 120 or more
In short: as §1

HCC1569 [4] = experiment: H1.0 immunofluorescence intensity relative to DMSO (% of DMSO); higher = stronger H1.0 induction, active = 140 or more
In short: as §1
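Throughout, for H1.0 immunofluorescence intensity relative to DMSO: TDF is a line of transformed human dermal fibroblasts of mesenchymal origin.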
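Throughout, for cell number relative to DMSO: TDF denotes transformed human dermal fibroblasts of mesenchymal origin.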

Row | SMILES | cell number (HCC1569 [1]) | cell number (TDF [2]) | H1.0 immunofluorescence intensity (TDF [3]) | H1.0 immunofluorescence intensity (HCC1569 [4])
1 | COc1ccc(/C=C2\COc3ccc(C)cc3C2=O)cc1O | 58.1 | 28 | 126 (active) | 134 (inactive)
2 | Cl.NC(CO)C(=O)NNCc1ccc(O)c(O)c1O (stereo not drawn) [Benserazide hydrochloride] | 91.1 | 95.6 | 98.3 (inactive) | 96.3 (inactive)
3 | Cc1cccc(Nc2cc(Cl)nc(SCC(=O)O)n2)c1C | 101 | 104 | 91.8 (inactive) | 97.6 (inactive)
4 | Nc1nc(N)c2nc(CNc3ccc(C(=O)NC(CCC(=O)O)C(=O)O)cc3)cnc2n1 (stereo not drawn) [Aminopterin] | 80.8 | 87.6 | 87.8 (inactive) | 75.9 (inactive)
5 | NCC(O)c1ccc(O)c(O)c1.O=C(O)C(O)C(O)C(=O)O (stereo not drawn) [Norepinephrine-(+)-tartrate L (-)] | 100 | 99.2 | 91.4 (inactive) | 105 (inactive)
6 | Cl.NNc1nncc2ccccc12 [Hydralazine hydrochloride] | 101 | 107 | 93.2 (inactive) | 92 (inactive)
7 | C=CCCCCCCCCCC(=O)O [11-Dodecenoic acid] | 97.4 | 98.7 | 102 (inactive) | 103 (inactive)
8 | Cc1nc2cc3nc(-c4cccs4)cnc3cc2n1C | 106 | 96.2 | 102 (inactive) | 94.7 (inactive)
9 | CC=C1C2C=C(C)CC1(N)c1ccc(=O)[nH]c1C2 (single isomer, unassigned; (-)) [(-)-Huperazine] | 98.2 | 100 | 98.9 (inactive) | 84.1 (inactive)
10 | CCCCCC(O)C=CC1C(O)CC(O)C1CC=CCCCC(=O)O (stereo not drawn) [9a,11b Prostaglandin F2] | 106 | 99.4 | 94.2 (inactive) | 101 (inactive)
11 | CC1(C)CCC2(C(=O)O)CCC3(C)C(=CCC4C5(C)CCC(O)C(C)(C)C5CCC43C)C2C1 (stereo not drawn) [Oleanolic acid] | 101 | 91.6 | 101 (inactive) | 89.8 (inactive)
12 | Cl.Clc1cccc(Cl)c1NC1=NCCN1 [Clonidine.HCl] | 103 | 100 | 84.7 (inactive) | 101 (inactive)
13 | CCCCCCCCCCOCCC(=O)O [4-Oxatetradecanoic acid] | 102 | 110 | 95.6 (inactive) | 103 (inactive)
14 | Cl.c1ccc2nc(C3=NCCN3)ccc2c1 [BU224 hydrochloride] | 101 | 110 | 95 (inactive) | 100 (inactive)
15 | O=C(O)[C@H]1C[C@H](C(=O)O)N1 (relative stereo) [trans-Azetidine-2,4-dicarboxylic acid] | 95.1 | 106 | 91.5 (inactive) | 90.5 (inactive)
16 | O=c1c(O)c(-c2ccc(O)c(O)c2)oc2cc(O)ccc12 [Fisetin] | 95.8 | 95.8 | 96 (inactive) | 101 (inactive)
17 | CCC1(c2ccccc2)NC(=O)N(C)C1=O (stereo not drawn) [Mephenytoin] | 100 | 109 | 98.5 (inactive) | 104 (inactive)
18 | O=C1c2ccccc2-c2n[nH]c3cccc1c23 [JNK Inhibitor II] | 91.4 | 112 | 90.5 (inactive) | 144 (active)
19 | O=C(Nc1ccc(N2CCOCC2)c(S(=O)(=O)Nc2ccccc2Cl)c1)c1ccncc1 [Chk2 Inhibitor] | 98.5 | 110 | 87.3 (inactive) | 99.5 (inactive)
20 | C#CC1(O)CCC2C3CCC4=CC(=O)CCC4C3CCC21C (stereo not drawn) [Norethindrone] | 96.5 | 91 | 99.5 (inactive) | 109 (inactive)
21 | O=C(O)c1cccnc1Nc1cccc(C(F)(F)F)c1 [Niflumic acid] | 98.8 ± 5.9 | 95.2 ± 23 | 97.7 (inactive) | 101 (inactive)
22 | NC(N)=NCc1cccc(I)c1.NC(N)=NCc1cccc(I)c1.O=S(=O)(O)O [m-Iodobenzylguanidine hemisulfate] | 109 | 98.8 | 98.1 (inactive) | 98.4 (inactive)
23 | O.O.O=c1c(O)c(-c2ccc(O)c(O)c2)oc2cc(O)cc(O)c12 [Quercetin dihydrate] | 88.6 | 98.7 | 90.2 (inactive) | 134 (inactive)
24 | CC1CNc2c(cccc2S(=O)(=O)NC(CCCN=C(N)N)C(=O)N2CCC(C)CC2C(=O)O)C1 (stereo not drawn) [Argatroban] | 107 | 104 | 94.1 (inactive) | 112 (inactive)
25 | CCCNCC(O)COc1ccccc1C(=O)CCc1ccccc1 (stereo not drawn) [Propafenone] | 103 | 101 | 92.6 (inactive) | 103 (inactive)
26 | CSc1ccc2c(c1)N(CCC1CCCCN1C)c1ccccc1S2 (stereo not drawn) [Thioridazine] | 102 | 102 | 105 (inactive) | 133 (inactive)

Row | SMILES | cell number (HCC1569 [1]) | cell number (TDF [2]) | H1.0 immunofluorescence intensity (TDF [3]) | H1.0 immunofluorescence intensity (HCC1569 [4])
27 | Br.Oc1ccc(C2CNCc3sccc32)cc1O (stereo not drawn) | 100 | 96.3 | 94.4 (inactive) | 112 (inactive)
28 | CC(CN(C)C)CN1c2ccccc2Sc2ccc(C#N)cc21 (stereo not drawn) | 93.5 | 90.4 | 118 (inactive) | 108 (inactive)
29 | Cc1cnc(Nc2ccc(N3CCN(C)CC3)cc2)nc1Nc1cccc(S(=O)(=O)NC(C)(C)C)c1 | 31.4 | 98.6 | 97.9 (inactive) | 174 (active)
30 | CCC(C)C(=O)OC1CC(O)C=C2C=CC(C)C(CCC3CC(O)CC(=O)O3)C21 (stereo not drawn) [Pravastatin Lactone] | 101 | 109 | 91.6 (inactive) | 110 (inactive)
31 | COc1cc(NS(=O)(=O)c2ccc(N)cc2)nc(OC)n1 [Sulfadimethoxine] | 103 | 109 | 96.7 (inactive) | 92.3 (inactive)
32 | CC(C)NCC(O)c1ccc(NS(C)(=O)=O)cc1.Cl (racemic) | 108 | 100 | 92.6 (inactive) | 99.1 (inactive)
33 | Cc1nn(C)c2nc(NNC(=O)Nc3cc(Cl)nc(Cl)c3)cc(C(C)C)c12 | 66 | 12.8 | 170 (active) | 140 (active)
34 | O=c1[nH]c(=O)n([C@H]2C[C@H](O)[C@@H](CO)O2)cc1/C=C/Br [(E)-5-(2-Bromovinyl)-2'-deoxyuridine] | 104 | 100 | 97.3 (inactive) | 87.7 (inactive)
35 | CN(C)c1ccc(O)c2c1CC1CC3C(N(C)C)C(=O)C(C(N)=O)=C(O)C3(O)C(=O)C1=C2O (stereo not drawn) [Minocycline] | 107 | 101 | 110 (inactive) | 88.6 (inactive)
36 | CC12CCC(=O)C=C1C=CC1C2CCC2(C)C1CCC21CCC(=O)O1 (stereo not drawn) [Canrenone] | 99.6 | 103 | 89.7 (inactive) | 102 (inactive)
37 | O=C(Nc1ccccc1)c1cc([N+](=O)[O-])ccc1Cl | 98.3 | 90.5 | 100 (inactive) | 97.9 (inactive)
38 | CCCCCC=CCC=CCC=CCCCCC(=O)O [6(Z), 9(Z), 12(Z)-Octadecatrienoic Acid] | 101 | 93.2 | 91.1 (inactive) | 105 (inactive)
39 | CCC=CCC=CCC=CCC=CCC=CCC=CCCC(=O)O [Docosahexaenoic acid] | 99.8 ± 4.3 | 97.5 ± 3.1 | 104 (inactive) | 105 (inactive)
40 | O=C(O)CCC(=O)N1CCC[C@H]1C(=O)O [N-Succinyl-L-proline] | 99.6 | 100 | 102 (inactive) | 104 (inactive)
41 | CC1C(NC(=O)C(=NOC(C)(C)C(=O)O)c2csc(N)n2)C(=O)N1S(=O)(=O)O (stereo not drawn) [Aztreonam] | 105 | 105 | 93.1 (inactive) | 103 (inactive)
42 | NC(=O)CC[C@H](N)C(=O)O [L-Glutamine] | 100 | 112 | 91.4 (inactive) | 105 (inactive)
43 | NC(=O)NO [Hydroxyurea] | 103 | 108 | 93.9 (inactive) | 91.8 (inactive)
44 | O=C(O)c1cn(-c2ccc(F)cc2)c2cc(N3CCNCC3)c(F)cc2c1=O [Sarafloxacin] | 105 | 95.3 | 99.5 (inactive) | 95.9 (inactive)
45 | CCCn1c(=O)c2[nH]c(-c3ccc(OCC(=O)Nc4ccc(C#N)cc4)cc3)nc2n(CCC)c1=O | 105 | 114 | 96.6 (inactive) | 102 (inactive)
46 | CC(C)Cc1ccc(C(C)C(=O)O)cc1 (racemic) | 103 | 112 | 95.4 (inactive) | 97.7 (inactive)
47 | N#Cc1cnc2cnc(NCc3cccnc3)cc2c1Nc1ccc(F)c(Cl)c1 [Tpl2 Kinase Inhibitor] | 69.9 | 74.3 | 92.6 (inactive) | 185 (active)
48 | Clc1ccc(COC(Cn2ccnc2)c2ccc(Cl)cc2Cl)c(Cl)c1 (stereo not drawn) [Miconazole] | 96.8 | 110 | 101 (inactive) | 114 (inactive)
49 | CCCCCCCCCCCCCCCC(=O)OC1C(SC)OC(C(NC(=O)C2CC(CCC)CN2C)C(C)Cl)C(O)C1O.Cl (stereo not drawn) [Clindamycin palmitate.HCl] | 96.5 | 101 | 93.3 (inactive) | 106 (inactive)
50 | COC(=O)C1=COC(C)C2CN3CCc4c([nH]c5ccccc45)C3CC12 (stereo not drawn) [Teterahydroalstonine] | 102 | 104 | 98.8 (inactive) | 88 (inactive)
51 | CNC1(C)C2CCC(C2)C1(C)C (stereo not drawn) [Mecamylamine] | 101 | 106 | 83.3 (inactive) | 107 (inactive)
52 | O=C(O)C=Cc1cnc[nH]1 [4-Imidazoleacrylic acid] | 101 | 107 | 97.2 (inactive) | 108 (inactive)

From the supplement of paper PMC7156485
